# PubChem BioAssay
# Active and inactive are the calls of the source. Unless noted, how the calls were made is not given here.
# Experiments:
# [1] = resazurin metabolic signal in HepG2 cells – cell-based, resazurin fluorescence, 24 h, PK04 Diversity Set, profiling panel (AID 1172); details: HepG2 viability, higher = more signal; further: test concentration not given here
# [2] = budding yeast growth changes without added modifier – OD600, strain BY4716, 24 h, basal condition, primary screen (AID 1173); details: S. cerevisiae BY4716 growth, OD600, 24 h; higher = more signal, called active from +8 up or from −8 down
# [3] = viability profiling in MM1S myeloma cells – cell-based, resazurin fluorescence, basal, 24 h, PK04 Diversity Set, profiling panel (AID 1174); details: higher = more signal, called active from +8 up or from −8 down;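 further: MM1S multiple myeloma cell line; test concentration not given here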
# [4] = biological target: Dihydroorotate dehydrogenase (quinone), mitochondrial (Plasmodium falciparum (isolate 3D7)) (UniProt Q08210); experiment: inhibition of P. falciparum DHODH – biochemical, C-terminal His tag, absorbance 600 nm, primary screen (AID 1175); details: PfDHODH enzyme, DCIP absorbance 600 nm; higher = more signal, called active from +8 up or from −8 down;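 further: recombinant parasite enzyme with a five histidine tag at its C terminus; test concentration not given here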
# Sequence of Dihydroorotate dehydrogenase (quinone), mitochondrial (Plasmodium falciparum (isolate 3D7)) (Q08210 whole entry, looked up): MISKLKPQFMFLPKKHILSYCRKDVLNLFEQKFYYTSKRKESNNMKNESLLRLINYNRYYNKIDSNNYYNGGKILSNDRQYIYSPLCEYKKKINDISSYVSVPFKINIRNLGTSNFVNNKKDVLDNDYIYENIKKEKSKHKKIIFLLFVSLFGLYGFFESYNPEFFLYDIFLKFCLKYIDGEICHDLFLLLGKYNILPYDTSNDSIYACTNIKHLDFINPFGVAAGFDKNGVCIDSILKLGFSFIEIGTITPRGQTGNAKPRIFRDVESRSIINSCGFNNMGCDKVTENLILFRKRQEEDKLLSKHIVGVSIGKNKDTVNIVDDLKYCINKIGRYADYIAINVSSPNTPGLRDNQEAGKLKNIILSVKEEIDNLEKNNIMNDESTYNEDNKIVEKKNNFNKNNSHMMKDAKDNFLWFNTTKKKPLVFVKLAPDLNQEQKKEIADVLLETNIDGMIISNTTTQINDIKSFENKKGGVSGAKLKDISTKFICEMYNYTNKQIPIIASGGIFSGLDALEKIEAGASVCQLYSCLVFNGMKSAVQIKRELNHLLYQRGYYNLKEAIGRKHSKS
# [5] = inhibition of PAO1 biofilm formation – strain PAO1, LB-PBS medium, absorbance 600 nm, primary screen (AID 1176); further: test concentration not given here; details: P. aeruginosa PAO1 growth/biofilm, A600, 12 h; higher = more signal
# [6] = growth modulation of vineyard yeast isolate – strain RM11-1a, OD600, basal, 24 h, primary screen (AID 1177);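 further: cultures grown under basal conditions with no added stressor; test concentration not given here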; details: S. cerevisiae RM11-1a growth, OD600, 24 h; higher = more signal, called active from +8 up or from −8 down
# [7] = growth of efflux-deficient E. coli DRC39 – strain DRC39, OD650, 24 h, E. coli filamentation inducers, primary screen (AID 1178);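 further: growth measured as culture turbidity by optical density at 650 nm; test concentration not given here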; details: E. coli DRC39 acrAB, higher = more signal, called active from +8 up or from −8 down
# [8] = growth of efflux-deficient E. coli DRC39 – strain DRC39, OD650, 48 h, E. coli filamentation inducers, primary screen (AID 1179);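 further: screen aims at cell division blockers that make cells filament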; details: E. coli DRC39 delta-acrAB growth, higher = more signal, called active from +8 up or from −8 down
# [9] = viability profiling in RPMI8226 myeloma cells – cell-based, resazurin fluorescence, basal, 24 h, PK04 Diversity Set, profiling panel (AID 1180); details: higher = more signal;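 further: RPMI8826 multiple myeloma cell line at 5000 cells per well; test concentration not given here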
# [10] = biological target: E3 ubiquitin-protein ligase XIAP (Homo sapiens) (UniProt P98170); experiment: small molecules binding XIAP protein – biophysical, small-molecule microarray, fluorescence 635 nm, primary screen (AID 1181); details: higher = more signal;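 further: score merges 667 nm emission and signal to noise over triplicate slides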
# Sequence of E3 ubiquitin-protein ligase XIAP (Homo sapiens) (P98170 whole entry, looked up): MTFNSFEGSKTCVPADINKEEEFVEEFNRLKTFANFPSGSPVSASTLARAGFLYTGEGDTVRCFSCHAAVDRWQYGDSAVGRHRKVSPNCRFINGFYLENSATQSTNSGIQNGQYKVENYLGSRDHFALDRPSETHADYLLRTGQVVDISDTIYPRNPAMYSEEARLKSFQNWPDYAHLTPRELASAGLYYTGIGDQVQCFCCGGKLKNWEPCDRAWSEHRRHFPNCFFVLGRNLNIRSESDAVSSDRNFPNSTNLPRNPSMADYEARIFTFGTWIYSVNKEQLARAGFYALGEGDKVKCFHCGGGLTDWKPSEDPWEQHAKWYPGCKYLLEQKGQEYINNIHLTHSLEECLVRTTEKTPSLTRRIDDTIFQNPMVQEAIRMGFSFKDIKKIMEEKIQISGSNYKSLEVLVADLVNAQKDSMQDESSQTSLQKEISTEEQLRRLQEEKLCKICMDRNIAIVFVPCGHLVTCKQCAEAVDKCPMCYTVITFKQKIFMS
SMILES,z-score [1],z-score [2],z-score [3],composite z-score [4],z-score [5],z-score [6],z-score [7],z-score [8],z-score [9],composite z-score [10]
COc1cc(CO)cc(I)c1O[C@H]1C=C(C(=O)NCCO)C[C@@H](NC[C@@H]2CCCO2)[C@@H]1O,0.773,-0.813 (inactive),-0.292 (inactive),0.459 (inactive),0.0694 (inactive),0.683 (inactive),1.16 (inactive),0.915 (inactive),0.577,-0.13
COC(=O)[C@@]1(Cc2ccccc2)[C@H]2c3cc(C(=O)N(C)C)n(Cc4ccc(OC)c(OC)c4)c3C[C@H]2CN1C(=O)c1ccccc1,-0.872,0.721 (inactive),-0.799 (inactive),-0.831 (inactive),0.302 (inactive),0.358 (inactive),-0.874 (inactive),-0.695 (inactive),-2.19,-0.289
CC[C@@H]1C=C(C(=O)O)[C@H](c2cccc3ccccc23)N1S(=O)(=O)c1ccc(C)cc1,-0.359,0.518 (inactive),-0.653 (inactive),0.859 (inactive),0.546 (inactive),-0.43 (inactive),-0.624 (inactive),0.225 (inactive),-1,-0.359
NCCCCCNC(=O)[C@H]1C[C@H]2C(=O)N[C@@H](Cc3ccccc3)C(=O)N2[C@H]1c1cccc(OCCO)c1,0.391,-1.84 (inactive),1.04 (inactive),0.884 (inactive),0.022 (inactive),-0.439 (inactive),-0.154 (inactive),0.496 (inactive),0.953,-0.0599
CO[C@H]1O[C@H](CO)[C@@H](OC(=O)Nc2ccc(Br)cc2)[C@@H]2OC(=O)[C@H](Cc3cccc(Br)c3)C/C=C/C[C@@H](Cc3cccc(Br)c3)C(=O)O[C@@H]12,-1.34,-1.89 (inactive),-1.79 (inactive),-2.81 (inactive),0.594 (inactive),0.459 (inactive),0.778 (inactive),0.69 (inactive),-1.45,-0.16
C=C(CCCC)C(=O)CC[C@@H](OC(C)=O)c1ccc(CO)o1,0.519,-12.9 (active),0.292 (inactive),-8.56 (active),1.27 (inactive),-0.944 (inactive),0.435 (inactive),0.339 (inactive),0.624,0.151
CN(C)CCCCCCNC(=O)[C@@H]1C[C@@H]2C(=O)N[C@@H](CCCC[N+](C)(C)C)C(=O)N2[C@@H]1c1ccc(O)cc1,-0.916,-0.661 (inactive),-1.07 (inactive),-1.06 (inactive),-0.0212 (inactive),-0.0569 (inactive),0.301 (inactive),0.575 (inactive),-0.746,0.0785
COCCCNC(=O)[C@@]1(CCS(=O)(=O)c2ccccc2)N=C(c2ccc(OCCCO)cc2)O[C@H]1c1ccccc1N=[N+]=[N-],0.531,-0.865 (inactive),-0.368 (inactive),-0.396 (inactive),-0.385 (inactive),-0.488 (inactive),1.28 (inactive),0.863 (inactive),-0.264,-0.005
CC=CC(O)C1C=CC2C(=O)N(C)C(=O)C2N1N(c1ccccc1)c1ccccc1 (stereo not given),0.0376,0.554 (inactive),-0.505 (inactive),1.13 (inactive),-0.531 (inactive),0.823 (inactive),-1.15 (inactive),-0.321 (inactive),-0.905,0.0116
COCCOC(=O)N1C(=O)[C@@]2(c3cc(C#CCCO)ccc31)[C@H](c1ccc(OCCO)cc1)N1[C@H](c3ccccc3)[C@H](c3ccccc3)OC(=O)[C@H]1[C@@H]2C(N)=O,-0.569,1.67 (inactive),-0.371 (inactive),0.561 (inactive),0.449 (inactive),3.69 (inactive),0.315 (inactive),0.399 (inactive),-0.103,-0.192
COc1cc2c(cc1OC)CN(C(=O)[C@H]1[C@@H]3C(=O)O[C@@H](c4ccccc4)[C@@H](c4ccccc4)N3[C@@H](c3ccccc3OCCO)[C@]13C(=O)Nc1ccc(C#CCCO)cc13)CC2,0.51,1.69 (inactive),-0.442 (inactive),0.749 (inactive),1.54 (inactive),3.11 (inactive),-0.456 (inactive),-0.542 (inactive),-0.0397,-0.152
C#CCOc1ccc(C[C@@H](C(=O)OC)N(CC#C)[C@@H](/C=C/C2CC2)[C@H](O)Cc2ccccc2)cc1,0.288,1.03 (inactive),0.232 (inactive),0.567 (inactive),-0.271 (inactive),1.45 (inactive),-0.741 (inactive),-0.528 (inactive),0.318,0.157
COCCOC(=O)N1C(=O)[C@@]2(c3cc(C#CC4(O)CCCCCC4)ccc31)[C@H](c1ccccc1OCCO)N1[C@H](c3ccccc3)[C@H](c3ccccc3)OC(=O)[C@H]1[C@@H]2C(=O)N1CCc2cc(OC)c(OC)cc2C1,0.598,2.06 (inactive),-0.9 (inactive),0.445 (inactive),2.26 (inactive),3.05 (inactive),-0.404 (inactive),-0.405 (inactive),-0.203,-0.127
COc1ccc([Si](C)(C)[C@@H]2[C@@H](CCO)O[C@]3(C(=O)N(Cc4cccc(N5CCOC5=O)c4)c4ccccc43)[C@H]2C)cc1,-1.09,2.41 (inactive),-3.35 (inactive),-0.346 (inactive),2.95 (inactive),6.05 (inactive),1.4 (inactive),0.44 (inactive),-2.78,-0.0599
O=C1OCCC=C[C@H]2OC34C=CCN(c5ccc(Cl)cc5)C(=O)[C@H]3N(CCCO)C(=O)[C@@H]4C12 (stereo not given in full),-0.281,-0.757 (inactive),0.357 (inactive),-0.792 (inactive),0.248 (inactive),-0.163 (inactive),0.881 (inactive),0.415 (inactive),-0.658,-0.0826
CCCC(=O)N(CCc1c[nH]c2ccccc12)[C@@H]1CC(C(=O)NCCO)=C[C@H](Oc2c(I)cc(CO)cc2OC)[C@H]1O,0.627,-1.22 (inactive),-0.176 (inactive),0.0595 (inactive),0.789 (inactive),0.152 (inactive),0.336 (inactive),0.582 (inactive),0.114,-0.222
O=C1O[C@H](c2ccccc2)[C@H](c2ccccc2)N2[C@H]1[C@@H](C(=O)NC[C@H](O)c1ccccc1)[C@]1(C(=O)Nc3ccc(C#CC4=CCCCC4)cc31)[C@H]2c1ccccc1OCCO,-2.02,1.89 (inactive),-6.77 (inactive),-0.894 (inactive),2.9 (inactive),1.96 (inactive),-0.561 (inactive),0.105 (inactive),-6.5,-0.144
CCOC(=O)C1=CCC(c2ccc(F)cc2)N(S(=O)(=O)c2ccc(C)cc2)C1 (stereo not given),-0.175,1.47 (inactive),-0.866 (inactive),-0.217 (inactive),0.766 (inactive),0.241 (inactive),-0.614 (inactive),-0.124 (inactive),-1.76,0.206
COCCCNC(=O)[C@@H]1c2ccccc2C(=O)N(Cc2ccccc2OC)[C@H]1c1ccc(CO)cc1,1.13,-0.993 (inactive),1.71 (inactive),0.253 (inactive),1.23 (inactive),-0.839 (inactive),0.342 (inactive),0.261 (inactive),1.14,0.0472
COC(=O)c1c2oc(c1C(=O)OC)C(=O)NC1(CCCCC1)c1cn(nn1)C[C@H](Cc1ccccc1)NC(=O)N[C@H](CO)CC2,1.68,-0.861 (inactive),0.911 (inactive),-0.805 (inactive),0.383 (inactive),-0.0499 (inactive),1.09 (inactive),1.66 (inactive),0.456,-0.118
COc1ccc([Si](C)(C)[C@H]2[C@H](CCO)O[C@@]3(C(=O)N(Cc4ccccc4)c4ccc(N5CCCCC5=O)cc43)[C@@H]2C)cc1,-1.91,0.234 (inactive),-2.66 (inactive),-2.81 (inactive),1.51 (inactive),3.14 (inactive),0.663 (inactive),0.45 (inactive),-3.46,-0.0025
COC(=O)[C@@]1(Cc2ccc(F)cc2)[C@H]2c3cc(C(=O)N(C)C)n(Cc4cc(C)n(C)n4)c3C[C@H]2CN1C(=O)c1ccccc1,-0.806,-0.169 (inactive),-0.943 (inactive),-0.368 (inactive),0.495 (inactive),-0.0352 (inactive),-0.431 (inactive),-0.851 (inactive),-0.856,0.473
